The text below walks through data of PubChem BioAssay AID977621 (Broad Institute, 2014).

The structures appear in SMILES notation. The whole screen tested about 1,900 compounds, of which fewer than 10 were called active. Not shown: some 6% with an inconclusive outcome.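 How the source made its calls: active means Wild-type ribosome reporter drop at least double the humanized mutant ribosome reporter drop, growth loss under a set limit; inconclusive means no clear call, values can overlap the other calls; inactive means the rest.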 A selection follows.

The assay in a line: wild-type E. coli growth inhibition versus H69 humanized strain – H69 mutant RFP, wild-type GFP, cherry-pick, dose response (AID 977621).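 Further: wild-type GFP and H69 mutant RFP strains grown together 50/50 in each well.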 Particulars: fluorescence, 24 h; series mostly up to 50 µM.
As for `O=C(Nc1cccc(Cl)c1)N1C[C@@H]2[C@H](c3ccccc31)[C@H](CO)N2Cc1ccncc1`, the result was inactive. Regarding `CNC(=O)c1ccsc1NC(=O)c1ccc(S(=O)(=O)N2CCc3ccccc32)cc1`, the compound was called inactive.

As to `Cc1ccccc1S(=O)(=O)NC(=O)C1(C)CCN1C(=O)C1(c2ccc(Cl)cc2)CC1` (configuration not stated), the result was inactive. For the compound `CCc1c(N=O)c(-c2ccccc2)n(O)[n+]1[O-]`, the compound was called inactive. Next, `CCc1cc2cc(OC)ccc2nc1SCC(=O)Nc1cc(OC)c(OC)cc1C(=O)O`: “inactive”; `CC1CCCC(NC(=O)COC(=O)[C@@H]2CC(O)CN2S(=O)(=O)c2ccc3c(c2)OCCO3)C1C` (some centres not stated): “inactive”; `Cn1cc(CCC(=O)NCc2ccc3c(c2)OCO3)c2ccccc21`: “inactive”. Next, `C[C@@H](Nc1nc(-c2ccccc2)nc2c1oc1ccccc12)C(=O)O`: “inactive”.

For `CC(=O)Nc1ccc(CNc2nc(NCCN(C)C)nc3cc(-c4ccccc4)sc23)cc1`, the outcome was inactive. For `Fc1cccc(Cl)c1CSc1ccc(-c2ccco2)nn1`, the compound was classed as inactive. Then `Cc1ccc(C(=O)NCC(=O)OCC(=O)Nc2cccc(S(=O)(=O)N3CCCC3)c2)cc1C`, with “inactive”; and `Cc1cc(C)cc(NC(=O)c2cccc(NC(=O)C3C4CC5OC(=O)C3C5C4)c2)c1` (configuration not stated), with “inactive”; and `Cc1ccc(OCCCC(=O)NC(C)c2ccccc2)c(C)c1` (configuration not stated), with “inactive”.

For the compound `Cc1nn(C(C)(C)C)c(OC(=O)CC(C)C)c1S(=O)(=O)c1ccccc1`, the compound was called inactive.

For `O=C(NCCc1csc(-c2ccccc2)n1)c1ccccc1F`, the call was inactive. In the case of `Cc1cccc(NC(=O)c2nc(S(=O)(=O)Cc3ccccc3)ncc2Cl)c1`, the compound was classed as inactive. Then `Cc1ccc(-c2c[n+](CC(=O)Nc3ccccc3)c3n2CCC3)cc1`, with “inactive”; and `COc1ccc(C(C)=O)cc1COc1ccc(Cl)c(C)c1`, with “inactive”.

For the compound `COc1cccc(S(=O)(=O)N2CCCCN3[C@H](C2)[C@H](c2ccc(C#CC(C)C)cc2)[C@@H]3CO)c1`, the outcome was inactive. For the compound `COc1ccc2c(c1)c1ncn(Cc3ccccn3)c(=O)c1n2C`, the result was inactive. For the compound `O=C(Nc1nnc(Cc2ccc(Cl)cc2)s1)c1ccncc1`, the call was inactive. Consider `Cc1ccc2c(N)c(C(=O)c3ccccc3)sc2n1`, for which the result was inactive. As to `Cc1onc(-c2ccccc2Cl)c1C(=O)OCC(=O)c1ccccc1`, the call was inactive. On to `COc1ccc(CN(C)C[C@H]2Oc3ccc(NS(=O)(=O)c4ccc(Cl)cc4)cc3CC(=O)N([C@@H](C)CO)C[C@H]2C)cc1`, for which the outcome was inactive.

As to `Cc1ccc(F)c(NC(=O)CCOc2ccccc2C)c1`, the result was inactive. `COc1ccccc1N1CCN(Cc2ccc(OC)c3ccccc23)CC1`: the compound was classed as inactive. Turning to `CC1CCCN(c2ccc(C(=O)NCCc3ccccc3)cn2)C1` (configuration not stated), the compound was called inactive.

Consider `COc1ccc(C2=NN(C(=O)c3cccnc3)C(c3ccccc3)C2)cc1` (configuration not stated), for which the compound was called inactive. Then `Cc1ncoc1C(=O)NCCC(c1ccccc1)c1ccccc1`, with “inactive”. For the compound `OCCN(Cc1ccccc1)Cc1ccc(Cl)cc1`, the outcome was inactive.

Consider `Cc1ccccc1-n1nnnc1SCCCC(=O)c1ccc(F)cc1`, for which the compound was called inactive.

With `CCN(CC)C(=O)c1sc2nc(-c3ccccc3)ccc2c1N`, the compound was called inactive. For `CCn1c(NC(=O)c2nn(C)cc2Br)nc2ccccc21`, the outcome was inactive. As to `Cc1ccc(S(=O)(=O)N2CC(=O)Nc3ccccc32)cc1C`, the compound was classed as inactive. Consider `COC(=O)c1cc(C)sc1NC(=O)CC1Nc2ccccc2NC1=O` (configuration not stated), for which the result was inactive. Then `O=C(NCCc1ccccc1)c1cccc(NC(=O)c2ccccc2)c1`, with “inactive”; and `C[C@@H]1CN([C@@H](C)CO)C(=O)c2cc(NS(=O)(=O)c3ccccc3)ccc2O[C@@H]1CN(C)Cc1ccc(C(=O)Nc2ccccc2N)cc1`, with “inactive”.
